Bioassay records as filed in PubChem BioAssay.
A selection: hits, their analogues and other compounds. The true share with any hit is near 1.2%.
Avidin fluor – compound fluoresces at 488/530 nm on avidin beads; compound fluorescence 488/530 nm, flow cytometry; stronger effect = higher value; fluorescence (KMESF) at 10 µM; 220,000 tested, 0.38% active; AID 1775; in the data active = fluorescence above about 47
RGS8-Gao reg – human RGS8-Galphao interaction regulation; P09471; multiplexed bead flow cytometry, RGS8-Galphao binding; actives lie on both sides; response (percent of control binding), % at 10 µM; 220,000 tested, 0.34% active; AID 1423; in the data active = response below about 60% or above about 140%; inactive = in between;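 note: Galphao activated as the GDP aluminium fluoride complex binding bead-coupled RGS8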
Target sequence (P09471 whole entry, looked up): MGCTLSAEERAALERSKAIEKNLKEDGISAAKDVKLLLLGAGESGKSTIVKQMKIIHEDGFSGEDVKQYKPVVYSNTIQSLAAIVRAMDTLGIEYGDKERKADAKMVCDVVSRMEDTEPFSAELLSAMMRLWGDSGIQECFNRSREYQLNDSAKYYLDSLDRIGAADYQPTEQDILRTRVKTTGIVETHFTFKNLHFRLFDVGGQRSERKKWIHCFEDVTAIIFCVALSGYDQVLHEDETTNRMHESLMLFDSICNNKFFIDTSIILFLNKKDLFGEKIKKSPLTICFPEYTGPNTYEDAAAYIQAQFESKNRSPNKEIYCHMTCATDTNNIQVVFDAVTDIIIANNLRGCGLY
RGS16-Gao HTS – modulates binding between human RGS16 and Galphao; AID 1441; binding response (% of control), % at 10 µM; 220,000 tested, 0.38% active; O15492+P09471; bead-based flow cytometry RGS16-Galphao binding, fluorescence; actives lie on both sides;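 note: Galphao activated by GDP with aluminum fluoride before binding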
Target sequence (O15492 whole entry, looked up): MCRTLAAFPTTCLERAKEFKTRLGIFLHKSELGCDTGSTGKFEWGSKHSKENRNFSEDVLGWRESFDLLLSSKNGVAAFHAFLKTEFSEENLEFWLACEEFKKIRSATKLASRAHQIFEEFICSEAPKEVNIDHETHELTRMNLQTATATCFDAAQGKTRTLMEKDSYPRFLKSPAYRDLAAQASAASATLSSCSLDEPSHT
Target sequence (P09471 whole entry, looked up): as the sequence (P09471 whole entry, looked up) above
RGS7-Gao reg – modulates binding of RGS7 to human Galphao | P09471 | Multiplexed bead flow cytometry; actives lie on both sides | binding response (% of control), % at 10 µM | 220,000 tested, 0.35% active; in the data active = binding response below about 49% or above about 150%; inconclusive = no clear call, values can overlap the other calls; inactive = in between;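 note: fluorescent Galphao held in activated GDP-AlF4 state binding bead-coupled RGS7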
GSH bead fluor – compound fluoresces at 488/530 nm on GSH beads. fluorescence (KMESF) at 10 µM. GSH beads flow cytometry, compound fluorescence 488/530 nm; stronger effect = higher value. 190,000 tested, 0.25% active; in the data active = fluorescence above about 89;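 note: glutathione beads carrying GST-tagged Bcl family fusion proteins plus one bare bead set; values are compound well signal with DMSO vehicle wells as background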
RGS4-Gao reg – human RGS4-Galphao interaction regulation; P09471; Multiplexed bead flow cytometry, RGS4-Galphao binding; actives lie on both sides; binding response (% of control), % at 10 µM; 220,000 tested, 0.33% active; AID 1415; in the data active = binding response below about 49% or above about 150%; inactive = in between;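 note: fluorescent Galphao activated with aluminum fluoride binding bead-coupled RGS4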
RGS-Gao – RGS4-Galphao interaction regulator (human). RGS4–Galpha-o binding response, % at 10 µM. 1,600 tested, 99% active. shares compounds with RGS16-Gao HTS. multiplexed bead flow cytometry, RGS–Galpha-o binding;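 note: fluorescently labeled Galpha-o bound to GDP with aluminium fluoride binding biotinylated RGS beads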
Biotin-avidin – counter-screen: compounds disrupting biotin binding to avidin beads. shares compounds with RGS16-Gao HTS. streptavidin beads, fluorescein-biotin binding, flow cytometry. inhibition, % at 10 µM. 1,700 tested, under 10 active;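 active = inhibition above 50%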;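 note: median green fluorescence of gated singlet beads compared with DMSO control wells; 0% = DMSO wells and 100% = complete loss of bead fluorescence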
RGS8-Gao single – RGS8-Galphao interaction regulation, single point confirmation | shares compounds with RGS16-Gao HTS | bead-based flow cytometry RGS8-Galphao binding, fluorescence; actives lie on both sides | binding response (% of control), % at 10 µM | 1,700 tested, 3% active; in the data active = binding response below about 72% or above about 130%; inactive = in between;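 note: Galphao activated as GDP AlF4 complex before binding bead RGS8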
RGS7-Gao confirm – confirmation of regulators of human RGS7-Galphao interaction | bead-based flow cytometry RGS7-Galphao binding; actives lie on both sides | shares compounds with RGS16-Gao HTS | response (percent of control binding), % at 10 µM | 1,700 tested, 7.8% active; in the data active = response below about 75% or above about 130%; inactive = in between;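 note: fluorescent Galphao activated with GDP and aluminum fluoride binding bead-coupled RGS7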
RGS16-Gao single – confirmation of regulators of human RGS16-Galphao interaction; 1,700 tested, 4% active; bead-based flow cytometry, RGS16-Galphao binding; actives lie on both sides; AID 1838; shares compounds with RGS16-Gao HTS; response (% of control binding), % at 10 µM; in the data active = response below about 74% or above about 130%; inactive = in between;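 note: Galphao activated as the GDP aluminium fluoride complex binding bead-coupled RGS16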
RGS4-Gao single – confirmation of regulators of human RGS4-Galphao interaction; shares compounds with RGS16-Gao HTS; RGS4-Galphao binding, multiplexed bead flow cytometry; actives lie on both sides; binding response (% of control), % at 10 µM; 1,700 tested, 4% active; AID 1840; in the data active = binding response below about 74% or above about 130%; inactive = in between
RGS19-Gao conf – confirmation of regulators of human RGS19-Galphao interaction; bead-based flow cytometry RGS19-Galphao binding; actives lie on both sides; response (percent of control binding), % at 10 µM; AID 1841; 1,700 tested, 5% active; shares compounds with RGS16-Gao HTS; in the data active = response below about 50% or above about 160%; inactive = in between;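 note: 100% = no compound control and 0% = blank background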
* hit, by the source's call; i = inactive; ? = inconclusive; / = no result shown; [ ] = dose if it differs, or a comment. Unless noted, the rule behind the calls is not given here.

SMILES | Avidin fluor | RGS8-Gao reg | RGS16-Gao HTS | RGS7-Gao reg | GSH bead fluor | RGS4-Gao reg | RGS-Gao | Biotin-avidin | RGS8-Gao single | RGS7-Gao confirm | RGS16-Gao single | RGS4-Gao single | RGS19-Gao conf
COCCn1c(C)cc(C(=O)COC(=O)c2ccc3ncsc3c2)c1C | 5 | 47* | -53* | 15* | 10 | -46* | / | 1 | 94 | 98 | 85 | 81 | 128
CC(C)C(=O)Nc1ccc2c(c1)C(=O)NC2=O | 15 | 102 | 107 | 97 | 11 | 103 | / | / | / | / | / | / | /
O=C(NCc1cccnc1)C(=O)NCC1OCCN1S(=O)(=O)c1cc(F)ccc1F (stereo unspecified) | 75* | 115 | 200*[activator] | ? | / | 206*[activator] | / | -1 | 100 | 95 | 96 | 95 | 124
Cc1c(NC(=O)CSc2n[nH]c(=O)n2-c2ccccc2)c(=O)n(-c2ccccc2)n1C | 9 | 104 | 108 | 109 | 17 | 106 | / | / | / | / | / | / | /
COC(=O)Cc1ccc(NC(=S)NC2CC2)cc1 | 4 | 103 | 100 | ? | / | 102 | / | / | / | / | / | / | /
COc1ccccc1N1CCN(S(=O)(=O)c2ccc3c4c(cccc24)C(=O)N3)CC1 | 20 | 108 | 117 | 114 | 14 | 118 | / | / | / | / | / | / | /
CCOc1cccc(C(=O)Nc2cccc(-c3nnc(-c4ccccc4)o3)c2)c1 | 8 | 95 | 93 | 89 | 20 | 93 | / | / | / | / | / | / | /
Cc1nnc(NC(=O)CSc2nnc(CCc3nc4ccccc4[nH]3)n2C)s1 | 8 | 104 | 102 | 97 | 5 | 103 | / | / | / | / | / | / | /
Cc1ccc(OCC(=O)N2CCc3ccccc32)cc1 | 7 | 80 | 41 | 96 | 7 | 94 | / | / | / | / | / | / | /
CCOC(=O)c1cccc(NC(=O)CSc2nc3ccccc3c(=O)n2CCOC)c1 | 0 | 9.5* | -10 | 13* | 24 | 23* | / | 2 | 109 | 111 | 108 | 109 | 97
COC(=O)c1onc(-c2c(C)cc(C)cc2C)c1C(=O)OC | 19 | 96 | 97 | 98 | 8 | 101 | / | / | / | / | / | / | /
Cn1cc(S(=O)(=O)CC(=O)Nc2ccc3c(c2)OCO3)c2ccccc21 | 194* | 98 | 115 | 275*[activator] | 91* | 367*[activator] | / | -1 | 100 | 103 | 104 | 102 | 87
Cc1cc(NC(=O)CSc2nnc3c4c(C)c(C)sc4ncn23)no1 | 111* | 100 | 103 | 188*[activator] | 29 | 114 | 114* | 0 | 105 | 103 | 104 | 102 | 95
Cc1cc(C)c2c(N)c(C(=O)NC3CCCC3)sc2n1 | 3 | 142*[activator] | 131 | 147 | 21 | 113 | 113* | 0 | 97 | 73* | 87 | 87 | 70
COC(=O)c1ccccc1OCCCCN1CC(C)OC(C)C1 (stereo unspecified) | 173* | 99 | 102 | 254*[activator] | 9 | 113 | 113* | 2 | 92 | 59* | 83 | 70* | 46*
Cc1ccc(N2C(=O)c3cccc4c(Oc5ccccc5[N+](=O)[O-])ccc(c34)C2=O)c(C)c1 | 14 | 126 | 235*[activator] | 122 | 2 | 121 | 121* | 1 | 107 | 110 | 107 | 108 | 115
CCOC(=O)c1c(C)[nH]c(C(=O)COC(=O)C2CC(=O)N(Cc3ccccc3)C2)c1C (stereo unspecified) | 97* | 163*[activator] | 511 | 218*[activator] | 239* | 166*[activator] | / | 0 | 99 | 95 | 92 | 95 | 93
O=S1(=O)[C@H]2C[C@@H]3C=C[C@]2(CN1Cc1ccc(C(F)(F)F)cc1)O3 | 12 | 83 | 100 | ? | / | 99 | / | 0 | 101 | 88 | 97 | 95 | 80
O=C(c1cccc(F)c1)N1CCC(N2CCCCCC2)CC1 | 21 | 105 | 112 | 105 | 11 | 113 | / | / | / | / | / | / | /
Cc1nc2ccc(NS(=O)(=O)c3ccc4c(c3)OCCO4)cc2s1 | 12 | 101 | 97 | 96 | 38 | 98 | / | / | / | / | / | / | /
OCC1(Cc2ccccc2)CCN(Cc2ccc(C(F)(F)F)cc2)CC1 | 3 | 100 | 101 | 103 | 10 | 101 | / | / | / | / | / | / | /
Cc1cc(C)nc(NNC(=O)NC2CCCCC2)n1 | -2 | 2.4* | -20* | -8.8* | 14 | -11* | / | 0 | 113 | 119 | 119 | 112 | 107
O=C1CCC(N2C(=O)c3ccccc3C2=O)C(=O)N1 (stereo unspecified) | 4 | 46* | 49 | 23* | 14 | 37* | / | -2 | 100 | 99 | 102 | 103 | 99
CN(CC(=O)N1CCN(c2ncccn2)CC1)S(=O)(=O)c1ccc(Cl)cc1 | 9 | 104 | 103 | 97 | 14 | 107 | / | / | / | / | / | / | /
C/C(=N/NC(=O)CNc1ccc(C)cc1)c1ccc(Cl)cc1 | / | / | / | / | 18 | / | / | 3 | 102 | 106 | 100 | 100 | 107
CC1CN(C(=O)/C=C/c2ccc([N+](=O)[O-])s2)CC(C)O1 (stereo unspecified) | 23 | 106 | 111 | 103 | 20 | 106 | / | / | / | / | / | / | /
Cc1ccc(NS(=O)(=O)c2ccc(OCC(=O)NCc3cccnc3)cc2)cc1 | 1 | 69 | 23* | 88 | 13 | 89 | 89* | 1 | 98 | 94 | 100 | 96 | 95
CCOC(=O)CN1C(=O)S/C(=C/c2ccc3c(c2)n(C)c(=O)n3C)C1=O | 4 | 84 | 23* | 84 | 9 | 85 | 85* | -2 | 101 | 97 | 99 | 98 | 114
CCCCn1c(=S)[nH]c2c(oc3ccc(Cl)cc32)c1=O | -3 | 5.1* | -19* | 7.1* | 21 | -5.2* | / | -2 | 106 | 108 | 105 | 101 | 109
